Source: PubChem BioAssay (NCATS)
Inconclusive results are not listed. A call without a number means that no potency is given here. The source made the active and inactive calls. The call rests on the fitted dose curve.

Assay: Validation screen for inhibitors of Lassa infection (AID 463096)
Details: Lassa virus infection, cell-based; series mostly up to 46.1 µM

Compound	Potency
c1cnc(N2CCN(Cc3ccc4c(c3)OCO4)CC2)nc1	inactive
CCOC(=O)C(C)(C)Oc1ccc(Cl)cc1	inactive
OC(CN1CCC(Cc2ccc(F)cc2)CC1)c1ccc(Cl)cc1 (centres undefined)	inactive
COc1ccc(CN(CCN(C)C)c2ccccn2)cc1	inactive
CC1=C(CC(=O)O)c2cc(F)ccc2/C1=C\c1ccc(S(C)(=O)=O)cc1	inactive
Cn1cnc2c1c(=O)[nH]c(=O)n2C	inactive
CNC(=O)Oc1ccc2c(c1)[C@]1(C)CCN(C)[C@@H]1N2C	inactive
Cc1ccc(/C(=C\CN2CCCC2)c2ccccn2)cc1	inactive
COc1nc(C)nc(Cl)c1NC1=NCCN1	inactive
c1ccc([C@H]2CN3CCSC3=N2)cc1	inactive
COC(=O)[C@@H](N)Cc1ccc(O)c(O)c1	inactive
C=CCc1ccccc1OCC(O)CNC(C)C (centres undefined)	inactive
CC1=C(CC(=O)O)c2cc(F)ccc2/C1=C\c1ccc(S(C)=O)cc1 (centres undefined)	inactive
NS(=O)(=O)c1cc2c(cc1Cl)NCNS2(=O)=O	inactive
O=C1N(c2ccccc2)c2ccccc2C1(Cc1ccncc1)Cc1ccncc1	inactive
Fc1ccc(C(c2ccc(F)cc2)N2CCN(C/C=C/c3ccccc3)CC2)cc1	inactive
O=C(O)CCc1nc(-c2ccccc2)c(-c2ccccc2)o1	inactive

Compound	Potency
Cc1[nH]c(=O)c(C#N)cc1-c1ccc2nccn2c1	inactive
CN(C)CCC(c1ccccc1)c1ccccn1 (centres undefined)	inactive
CCCCNc1ccc(C(=O)OCCN(C)C)cc1	inactive
CCCN(CCC)C(=O)C(CCC(=O)O)NC(=O)c1ccccc1 (centres undefined)	inactive
CC(C(O)c1ccc(O)cc1)N1CCC(Cc2ccccc2)CC1 (centres undefined)	inactive
CN1CCC(=C2c3ccccc3CC(=O)c3sccc32)CC1	inactive
C[C@]12CCC(=O)C=C1CC[C@@H]1[C@@H]2CC[C@@]2(C)[C@H]1CC[C@]2(O)C(=O)CO	inactive
CCNC(=O)N1CCN(CCCC(c2ccc(F)cc2)c2ccc(F)cc2)CC1	inactive
CC(=O)OCC1=C(C(=O)O)N2C(=O)[C@@H](NC(=O)CSc3ccncc3)[C@H]2SC1	inactive
C[C@]12CC[C@@H]3c4ccc(O)cc4CC[C@H]3[C@@H]1CCC2=O	inactive
COC(=O)C1=C(C)NC(C)=C(C(=O)OC)C1c1ccccc1[N+](=O)[O-]	inactive
COc1ccc2c(c1)c(CC(=O)O)c(C)n2C(=O)c1ccc(Cl)cc1	inactive
CCN(CC)CC(=O)Nc1c(C)cccc1C	inactive
NCCc1ccc(O)c(O)c1	inactive
CCCCC1C(=O)N(c2ccccc2)N(c2ccccc2)C1=O	inactive
CCc1cccc2c3c([nH]c12)C(CC)(CC(=O)O)OCC3 (centres undefined)	inactive
N[C@@H](Cc1c[nH]c2ccc(O)cc12)C(=O)O	inactive
